# PubChem BioAssay (Tox21)
# Several values for one entry are separate records, joined by “and”; a condition that tells them apart may be missing. Equal entries are not always repeated. Inconclusive results are not listed. More than one record can exist for a structure, and the calls need not agree. Activity calls are given as the source filed them. Calls follow the shape of the dose curve; as a rule, active = well fitted inhibition curve with a large enough effect in the repeat runs; inconclusive = weak or mixed curves; inactive = no such curve, though single readings can be large or run the other way.
# Target: Cytochrome P450 1A2 (Homo sapiens) (UniProt P05177)
# Sequence (P05177 whole entry, looked up): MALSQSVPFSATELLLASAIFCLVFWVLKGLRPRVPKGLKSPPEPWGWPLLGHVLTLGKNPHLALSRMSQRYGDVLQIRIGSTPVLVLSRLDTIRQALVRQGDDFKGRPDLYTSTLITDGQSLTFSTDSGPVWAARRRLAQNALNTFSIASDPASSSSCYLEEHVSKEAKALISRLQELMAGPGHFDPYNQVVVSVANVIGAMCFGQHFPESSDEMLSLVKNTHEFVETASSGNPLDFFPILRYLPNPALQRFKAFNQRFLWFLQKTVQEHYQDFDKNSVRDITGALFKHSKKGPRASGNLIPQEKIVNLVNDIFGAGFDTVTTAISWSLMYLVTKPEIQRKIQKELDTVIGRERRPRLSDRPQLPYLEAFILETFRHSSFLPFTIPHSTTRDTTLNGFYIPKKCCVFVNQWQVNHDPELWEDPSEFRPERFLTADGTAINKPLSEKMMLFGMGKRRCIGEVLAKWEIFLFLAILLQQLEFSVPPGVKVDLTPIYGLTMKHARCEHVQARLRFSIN
# Assay: Cytochrome P450 Family 1 Subfamily A Member 2 (CYP1A2) small molecule antagonists: luciferase reporter qHTS assay (AID 1671199); also: nearly all actives have a fitted effect of over 50% in size
# Details: P450-Glo CYP1A2 enzyme, luciferin luminescence, 1 h; series mostly up to 115 µM
# Method in brief: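 Room-temperature CYP1A2 reaction with proluciferin substrate: compounds added from DMSO, 10 min preincubation, NADPH regeneration for 1 h. Luciferin detection reagent then added; luminescence recorded as RLU.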
# Potency is read from the fitted curve at half-maximal effect.
row,Compound,Potency
1,CCCCOCCOC(C)=O,inactive
2,CC(C)(C#N)N=NC(C)(C)C#N,inactive
3,O=C(O)c1nn(Cc2ccc(Cl)cc2Cl)c2ccccc12,inactive
4,CC1CC(=O)O1 (stereo unspecified),inactive
5,C=CC(=O)OCC(CC)(COC(=O)C=C)COC(=O)C=C,39.9 µM (active)
6,Oc1ccc(Cl)cc1Cl,35.3 µM (active) and 39.9 µM (active)
7,CC(C)(O)C#N,inactive and 39.9 µM (active)
8,O=NN1CCOCC1,inactive
9,CCOC(=O)c1ccccc1N,28.1 µM (active) and 31.7 µM (active)
10,COc1ccc(O)c(C(C)(C)C)c1,39.9 µM (active)
11,CCNc1nc(Cl)nc(NC(C)(C)C#N)n1,39.9 µM (active)
12,Brc1ccc(Br)cc1,inactive
13,CCC/C=N/O,inactive
14,CCCCOC(=O)COC(=O)c1ccccc1C(=O)OCCCC,11.2 µM (active) and 20 µM (active)
15,Nc1ncn[nH]1,inactive
16,CC(C)(c1ccccc1)c1ccc(O)c(C(C)(C)c2ccccc2)c1,35.3 µM (active) and 35.6 µM (active)

row,Compound,Potency
1,c1ccc(C2CO2)cc1 (stereo unspecified),inactive
2,Clc1ccc(C(Cl)(Cl)Cl)cc1,inactive
3,COc1ccc(C=O)cc1OC,32.1 µM (active) and 31.7 µM (active)
4,CCOS(=O)(=O)OCC,35.6 µM (active) and inactive
5,ClCC(Cl)CCl,44.8 µM (active)
6,O=NN(c1ccccc1)c1ccccc1,34.8 µM (active)
7,CCC[CH2][Sn]([Cl])([CH2]CCC)[CH2]CCC,40 µM (active)
8,Clc1cccc(C(Cl)(Cl)Cl)n1,11.2 µM (active)
9,CSc1nc(NC(C)C)nc(NC(C)C)n1,17.8 µM (active)
10,CC(C)COC(=O)c1ccccc1C(=O)OCC(C)C,12.6 µM (active) and 8.94 µM (active)
11,CCOP(=O)(OCC)OCC,17.5 µM (active) and inactive
12,[CH3][Sn]([Cl])([Cl])[Cl],inactive
13,ClCc1ccccn1,inactive
14,CCCCCCCC[N+](C)(CCCCCCCC)CCCCCCCC,39.8 µM (active) and 35.6 µM (active)
15,CCOP(=S)(OCC)SCSC(C)(C)C,39.9 µM (active)
